Compound activity as filed in PubChem BioAssay.
Abs 340nm = absorbance at 340 nm; 65,000 tested, under 10 active; fold change at 10 µM; compound absorbance at 340 nm, fold over control;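 active means at 10 µM dose, initial 340 nm absorbance at least 2 fold that of control wells; inactive means change under 2 fold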;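 further: initial absorbance extrapolated from kinetic A340 decline of NADH oxidation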
NADH coupling = blocks coupling enzymes of NAD/NADH assays; IC50, µM (titrated, usually from 10 µM), for the others: at the highest dose inhibition; AID 774; coupled PK/LDH NADH assays, four targets; 65,000 compounds, 0.02% hits;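 active means single-dose screening hits from any of four coupled enzyme assays that gave an IC50 when retested across doses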;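 further: the DPM-DC format reads NADH fluorescence rather than 340 nm absorbance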
Spn MK inh = S. pneumoniae mevalonate kinase inhibition; purified MK, PK/LDH-coupled NADH absorbance 340 nm; inhibition, % at 10 µM; 65,000 compounds, 0.48% hits; AID 555;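 active means ranked among the strongest by inhibition in the single 10 µM screen, a fixed top-ranked set picked for dose follow-up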
Fluor 339 460 = intrinsic fluorescence of library compounds, ex339/em460 – biochemical, MLSMR library, data from DPM-DC assay, artefact control, profiling panel; compound autofluorescence, ex339/em460 nm, NADH buffer; active compounds read high; 1 = no-compound wells, NADH background; 65,000 compounds, 5.5% hits; fluorescence fold increase at 10 µM; AID 709;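 active means at 10 µM, mean starting fluorescence two-fold or more over control wells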;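 further: signal is the first read of a kinetic run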
Spn DPM-DC inh = blocks S. pneumoniae diphosphomevalonate decarboxylase; calls only at 10 µM; AID 556; purified DPM-DC, PK/LDH coupled NADH fluorescence; 65,000 compounds, 0.49% hits;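 active means the 320 compounds with the highest percent inhibition in the single-dose primary screen, excluding strongly autofluorescent ones, cut at about 32% in these data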;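 further: kinetic rate of NADH fluorescence loss reporting ADP formed by the decarboxylase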
Spn PMK inh = blocks S. pneumoniae phosphomevalonate kinase; purified PMK, PK/LDH-coupled NADH absorbance 340 nm; inhibition, % at 10 µM; 65,000 compounds, 0.49% hits; AID 539;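 active means top-ranked compounds by inhibition in the single 10 µM screen, taking a fixed number of the strongest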;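 further: 0% = full reaction with DMSO carrier and 100% = background rate without enzyme reaction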
Starred values were filed as active, the others as inactive; i = inactive; x = no result given; + = active, no number. An excerpt weighted towards active compounds, which were near 6.5% of everything screened.

SMILES	Abs 340nm	NADH coupling	Spn MK inh	Fluor 339 460	Spn DPM-DC inh	Spn PMK inh
Cc1ccc(S(=O)(=O)Cn2nnnc2CN(Cc2ccco2)CC2CCCO2)cc1 (centres undefined)	0.98	2%	11	1	i	5
CCn1c2ccccc2c2cc(N)ccc21	1	4%	8	2.9*	x	14
CCOc1ccccc1N1CCN(Cc2cccc(OC)c2OC)CC1	1.1	17%	49*	1.1	i	2
CCCCn1c2nc3ccccc3nc2c2c(=O)n(CCC)cnc21	1.1	9%	7	3.9*	x	11
CCOC(=O)c1c(NC(=O)c2cccs2)sc2c1CC(C)(C)OC2	1.1	6%	9	2.1*	i	3
CCOC(=O)c1cc2c(=O)n3cccc(C)c3nc2n(Cc2cccnc2)c1=N	1	3%	6	2.2*	x	0
CC(=O)c1sc(NC(=O)C2(F)C(F)(F)C(F)(F)C(F)(F)C(F)(F)C2(F)F)nc1C	1.2	9%	15	1	i	10
CCN(CC(=O)N1CCN(C)CC1)S(=O)(=O)c1ccc(Cl)cc1	1	1%	3	1.1	i	0
CCOC(=O)N1CCC(NC(=O)Cn2c3ccccc3c3cn[nH]c(=O)c32)CC1	1	5%	0	1.2	i	15
O=C(CCn1c(=O)c2sccc2n(Cc2cc(=O)n3ccccc3n2)c1=O)NCc1ccco1	1.1	10%	6	2.2*	i	17
COC(=O)c1sccc1NC(=O)c1ccoc1C	1	3%	9	1.1	i	0
CS(=O)(=O)N(CC(=O)N1CCCC1)c1cccc(Cl)c1	1	2%	7	1.1	i	0
Cc1ccc2c(c1)N(CC(=O)NCc1cccs1)C(=O)CO2	0.98	8%	8	1.1	i	14
COC(=O)c1[nH]c2cccc(OC)c2c1NC(=O)CCN1CCN(c2cccc(Cl)c2)CC1	1	12%	9	2.6*	i	13
CCC(=O)N1C(C(=O)N2CCCC2)CSC1c1ccc(OC)cc1 (centres undefined)	1	6%	8	0.99	i	6
Cc1ccc2cc3cc(C(=O)NCc4ccco4)oc3nc2c1	1.2	8%	5	4.6*	x	11
CCC(C)(C)NC(=O)CN(C(=O)CNS(=O)(=O)c1ccc(C)cc1)c1ccc2c(c1)OCCO2	0.99	8%	4	1	i	20
CCc1nc(NC2CCCCC2)c(C#N)c2c1COC(C)(C)C2	1	4%	4	1.8	i	7
CCCCC(=O)Nc1nn(CCC)c2nc3ccccc3cc12	0.99	3%	5	1.4	i	4
CCOC(=O)CCc1c(C)c2ccc(OCc3nn[nH]n3)cc2oc1=O	1.1	6%	0	3.8*	x	11
COC(=O)c1[nH]c2ccc(C)cc2c1NC(=O)CN1CCN(Cc2ccccc2)CC1	1.1	12%	12	2.9*	i	0
CCOC(=O)c1ccccc1NC(=O)CSc1nnc(Cc2cccn2C)n1-c1ccc(C)cc1	1	4%	6	2*	i	7
CCC(=O)N(Cc1cc2cc(OC)ccc2[nH]c1=O)c1ccc(C)cc1C	1	10%	6	3.1*	i	15
Cc1cc(NCCN2CCOCC2)n2ncc(-c3ccccc3)c2n1	1.1	6%	4	1.6	i	10
Cc1cccc(C)c1OCCCCc1c(C)n[nH]c1C	1	4%	12	1.1	i	0
SMILES	Abs 340nm	NADH coupling	Spn MK inh	Fluor 339 460	Spn DPM-DC inh	Spn PMK inh
NC(=O)C1CC(=O)N(Cc2ccc3c(c2)OCO3)C(=Nc2ccccc2)S1 (centres undefined)	1.1	6%	0	1.1	i	18
COC(=O)c1ccc(Oc2c(C)oc3c(CN4CCN(C)CC4)c(O)ccc3c2=O)cc1	1.1	9%	5	3.8*	x	13
O=C(Cn1ncc2c(=O)oc3ccccc3c21)Nc1nc2ccccc2s1	0.98	3%	6	1	i	9
Fc1ccc2c(c1)[C@H]1OCC[C@H]1[C@@H](c1ccco1)N2	1	12%	10	2.7*	i	2
COCCCn1c2nc3ccccc3nc2c2c(=O)n(Cc3ccccc3Cl)cnc21	1.1	5%	8	2.9*	i	0
Cc1nc(NC2=NCN(Cc3ccc4c(c3)OCO4)CN2)nc2ccccc12	1	5%	9	1.1	i	5
O=C(O)CCSc1nc2ccccc2s1	1.1	1%	0	1.1	i	4
Cc1onc(-c2ccccc2)c1C(=O)Nc1nnc(-c2ccncc2)s1	1.2	8%	6	3.8*	x	10
CON(C)c1nc(OCCNC(=O)COc2ccc(Cl)cc2C)nc(N(C)C)n1	1	0%	0	1.1	i	0
Cn1c2ccccc2c2c(C(=O)O)cn(C3CCCC3)c(=O)c21	1	6%	10	2.1*	x	2
CCN(CC)Cc1c(O)ccc2c(-c3ccccc3)cc(=O)oc12	1.1	9%	7	2.1*	x	10
Cc1noc(C)c1CSc1nc2ccccc2n1CCc1ccccc1	1	7%	3	1.1	i	17
O=C(Nc1ccc(-c2nc3ccccc3o2)cc1)c1ccc2c(c1)OCO2	1.1	7%	7	3.6*	x	6
COc1ccc(-c2nc3cccc(C)n3c2NCc2ccco2)cc1OC	1	9%	16	5.1*	x	2
COC(=O)c1ccc(COc2ccc3c4c(c(=O)oc3c2)CCC4)o1	1.1	23%	4	2.5*	+	3
COc1ccc(C2=CC(c3ccc(Cl)cc3)n3cnnc3N2)cc1OC (centres undefined)	1	11%	7	1.3	i	6
CCc1nc(NCC2CCCO2)c(C#N)c2c1COC(C)(C)C2 (centres undefined)	1	7%	0	2.3*	x	13
COc1ccc(CCn2c(N)c(C#N)c3nc4ccccc4nc32)cc1OC	1	6%	8	1.6	i	0
Fc1ccc(-c2cc3nc(-c4ccccc4)cc(N4CCN(CCN5CCOCC5)CC4)n3n2)cc1	1	10%	1	3.7*	x	19
c1ccc(-n2c(-c3ccncc3)nnc2-c2cccs2)cc1	1	10%	10	1.3	i	11
CCOC(=O)C1CCN(S(=O)(=O)c2ccc3c4c(cccc24)C(=O)N3)CC1	1.1	7%	5	2.1*	x	8
CCOc1ncccc1C(=O)Nc1ccc2c(C)cc(=O)oc2c1	1	8%	0	2.2*	+	0
OCC1CCCN(Cc2ccc(-c3ccccc3)cc2)C1 (centres undefined)	1	14%	41*	1	i	1
CC(C)Oc1cc2oc(=O)c3c(c2cc1Cl)CCC3	1.1	6%	7	2.3*	i	11
